Test results: PubChem BioAssay (NCATS)
Active and inactive are the calls of the source. The call rests on the fitted dose curve.

Experiment: qHTS drug screen for cell cycle checkpoint inhibitors in PARPi-resistant BRCA-mutant ovarian cancer cell lines. (AID 1963452)
Details: PEO1/OlaR viability, CellTiter-Glo luminescence, 96 h, stronger effect = lower value
Description: Women's Malignancies Branch, Center for Cancer Research (CCR),
National Cancer Institute (NCI), National Institutes of Health (NIH), Bethesda, MD
Poly (ADP-ribose) polymerase inhibitors (PARPis) have changed the treatment paradigm in breast cancer gene (BRCA) - mutant high-grade serous ovarian carcinoma (HGSC). However, most patients eventually develop resistance to PARPis, highlighting an unmet need for improved therapeutic strategies. Using high-throughput drug screens, we identified ataxia telangiectasia and rad3-related protein/checkpoint kinase 1 (CHK1) pathway inhibitors as cytotoxic and further validated the activity of the CHK1 inhibitor (CHK1i) prexasertib in PARPi-sensitive and -resistant BRCA-mutant HGSC cells and xenograft mouse models. CHK1i monotherapy induced DNA damage, apoptosis, and tumor size reduction. We then conducted a phase 2 study (NCT02203513) of prexasertib in patients with BRCA-mutant HGSC. The treatment was well tolerated but yielded an objective response rate of 6% (1 of 17; one partial response) in patients with previous PARPi treatment. […] BRCA reversion mutation in previously PARPi-treated BRCA-mutant patients was not associated with resistance to CHK1i.
Among others, 1082 oncology drugs, both approved and investigational, were prioritized based on their status in clinical trial development. […] Drugs with average Z-AUC values less than -1.0 in all three cell lines were classified as "hits" resulting in 151 oncology drug hits. The screen also confirmed cross-resistance between olaparib and other PARPis (rucaparib, niraparib, and talazoparib) in PARPi-resistant PEO1/OlaR and PEO4.
[1] G. L. Lin, K. M. Wilson, M. Ceribelli, B. Z. Stanton, P. J. Woo, S. Kreimer, E. Y. Qin, X. Zhang, J. Lennon, S. Nagaraja, P. J. Morris, M. Quezada, S. M. Gillespie, D. Y. Duveau, A. M. Michalowski, P. Shinn, R. Guha, M. Ferrer, C. Klumpp-Thomas, S. Michael, C. McKnight, P. Minhas, Z. Itkin, E. H. Raabe, L. Chen, R. Ghanem, A. C. Geraghty, L. Ni, K. I. Andreasson, N. A. Vitanza, K. E.Warren, C. J. Thomas, M. Monje, Therapeutic strategies for diffuse midline glioma from high-throughput combination drug screening. Sci. Transl. Med. 11, (2019).
[2] T. M. Yamamoto, A. McMellen, Z. L. Watson, J. Aguilera, R. Ferguson, E. Nurmemmedov, T. Thakar, G. L. Moldovan, H. Kim, D. M. Cittelly, A. M. Joglar, E. P. Brennecke, H. Wilson, K. Behbakht, M. J. Sikora, B. G. Bitler, Activation of Wnt signaling promotes olaparib resistant ovarian cancer. Mol. Carcinog. 58, 1770 - 1782 (2019).
PROTOCOL TABLE (as described by Inglese J, Shamu CE and Guy RK. 2007)
SEQUENCE No. (e.g., 1, 2, 3, etc.); […] (e.g., Cells, Incubation, Reagent, etc.); VALUE; DESCRIPTION.
1; Compounds; 20nL; 1536-well white tissue culture-treated plates.
2; Cells; 5 uL; PEO1, PEO4, and PEO1/OlaR cells at 600 cells per well.
3; Incubation; 96 hr; 37C, 95% humidity, 5% CO2.
4; Reagent; 3 uL; CellTiter-Glo (Promega).
5; Incubation; 15 min; room temperature.
6; Detection; Luminescence, PHERAstar (BMG Labtech) plate reader.
NOTES (numbers refer to Sequence numbers above)
1. MIPE 5.0 compounds were acoustically dispensed by Echo Acoustic Liquid Handler (Beckman Coulter Life Sciences). Each compound was plated at an 11-point concentration range with 1:3 dilution. Bortezomib, a proteasome inhibitor (final concentration, 20 uM), was used as a positive.
2. PEO1, PEO4, and PEO1/OlaR were trypsinized and dispensed in 5 uLof growth medium using a Multidrop Combi dispenser at a density of 600 cells per well to allow compounds to be present during the exponential growth phase.
3. Plates were incubated for 96 hours at standard incubator conditions and covered by a stainless steel gasketed lid to prevent evaporation.
4. Three microliters of CellTiter-Glo (Promega) were added to each well.
5. Plates were incubated at room temperature for 15 min with a stainless-steel lid in place.
6. Luminescence readings were taken using PHERAstar (BMG Labtech). […]

[1] = measured here: PEO1 parental Z-AUC

Row | Compound | Z-AUC | Z-AUC [1] | Z-AUC (measured here: PEO4 Z-AUC)
1 | OC1CCC(Nc2ncc3nc(Nc4c(F)cc(F)cc4F)n([C@@H]4CCOC4)c3n2)CC1 (some centres not stated) | 0.218 (inactive) | 0.89 | 0.44
2 | CC(C)[C@H](O)C(=O)N[C@@H](C)C(=O)N[C@@H]1C(=O)N(C)CCc2ccccc21 | -0.413 (inactive) | -0.342 | -0.336
3 | N[C@@H](CC(=O)N1CCn2c(nnc2C(F)(F)F)C1)Cc1cc(F)c(F)cc1F | 0.69 (inactive) | 0.734 | 0.789
4 | Cc1cccc(Nc2nc(N[C@@H]3CCCC[C@H]3N)ncc2C(N)=O)c1 | -0.597 (inactive) | -0.615 | -0.03
5 | Cc1cc(OCCCS(C)(=O)=O)cc(C)c1-c1cccc(COc2ccc3c(c2)OC[C@H]3CC(=O)O)c1 | -0.127 (inactive) | 0.128 | 0.794
6 | NC1(C(=O)N[C@@H](CCO)c2ccc(Cl)cc2)CCN(c2ncnc3[nH]ccc23)CC1 | -0.465 (inactive) | 0.588 | 0.532
7 | CN1C(=O)C[C@H](C(=O)N[C@@H](Cc2cnc[nH]2)C(=O)N2CCC[C@@H]2C(N)=O)NC1=O | 0.875 (inactive) | 1.25 | 1.02
8 | CN(C)CCOc1cc(-c2cn[nH]c2)ccc1NC(=O)C1COc2ccccc2O1 (configuration not stated) | 1.15 (inactive) | 0.743 | 1.03
9 | C[C@@H](NC(=O)c1ncnc(N)c1Cl)c1ncc(C(=O)Nc2cc(C(F)(F)F)c(Cl)cn2)s1 | 0.509 (inactive) | 0.52 | 0.658
10 | CC(C)(OCc1nn(Cc2ccccc2)c2ccccc12)C(=O)O | 1.03 (inactive) | 1.11 | 1.54
11 | CC(NCCc1ccc(O)cc1)C(O)c1ccc(O)cc1 (configuration not stated) | -0.504 (inactive) | 0.762 | 0.7
12 | COc1cc(Nc2nc3ccccc3nc2NS(=O)(=O)c2ccc(NC(=O)c3ccc(C)c(OC)c3)cc2)cc(OC)c1 | -0.848 (inactive) | -0.462 | -0.582
13 | O=C(Nc1cccc(C(F)(F)F)c1)Nc1cc(S(=O)(=O)NC2CC2)ccc1-c1ccsc1 | -0.117 (inactive) | -0.289 | -0.479
14 | CCc1cc(-c2n[nH]c(C)c2-c2ccc3c(c2)OCCO3)c(O)cc1O | 0.644 (inactive) | 0.497 | 0.316
